Data taken from ChEMBL document CHEMBL4296182, “CO-ADD screening of NIH NCI Diversity Set V”.
For part of these data: Measured potencies and affinities stand elsewhere.

Tests used:
Staphylococcus aureus = experiment: Antibacterial activity against Staphylococcus aureus MRSA ATCC 43300 (CO-ADD:GP_020); MIC in CAMBH media using NBS plates, by Resazurin F(560/590); format: functional; details: Concentration 20 uM, ASSAY_TEST Inhibition of Bacterial Growth, detection method Resazurin, Fluorescence (ex560/em590), MEDIA CAMHB, plate type 384well, CORNING #3640, time 18 hr
Acinetobacter baumannii = experiment: Antibacterial activity against Acinetobacter baumannii ATCC 19606 (CO-ADD:GN_034); MIC in CAMBH media using NBS plates, by Resazurin F(560/590); format: functional; details: Concentration 20 uM, ASSAY_TEST Inhibition of Bacterial Growth, detection method Resazurin, Fluorescence (ex560/em590), MEDIA CAMHB, plate type 384well, CORNING #3640, time 18 hr
Escherichia coli = experiment: Antibacterial activity against Escherichia coli ATCC 25922 (CO-ADD:GN_001); MIC in CAMBH media using NBS plates, by Resazurin F(560/590); format: functional; details: Concentration 20 uM, ASSAY_TEST Inhibition of Bacterial Growth, detection method Resazurin, Fluorescence (ex560/em590), MEDIA CAMHB, plate type 384well, CORNING #3640, time 18 hr
Klebsiella pneumoniae = details: Concentration 20 uM; ASSAY_TEST Inhibition of Bacterial Growth; detection method Absorption (OD600); MEDIA CAMHB; plate type 384well; NBS; CORNING #3640; time 18 hr
Candida albicans = details: 20 µM
Cryptococcus neoformans = details: Concentration 20 uM; ASSAY_TEST Inhibition of Fungal Growth; detection method Resazurin; Absorption (OD600-OD570); plate type 384well; NBS; CORNING #3640

With `Cc1ccc(CC#N)c(-c2c(CC#N)ccc(C)c2C)c1C` as the molecule, how does the Inhibition (Staphylococcus aureus) read?
The Inhibition was 10.31%.

What about the Inhibition (Acinetobacter baumannii) of the same molecule?
The Inhibition was -9.1%.

And the Inhibition (Escherichia coli)?
The Inhibition was 13.28%.

What about the Inhibition (Klebsiella pneumoniae) of the same molecule?
The Inhibition was 6.29%.

And the Inhibition (Candida albicans)?
The Inhibition was 3.94%.

And the Inhibition (Cryptococcus neoformans)?
The Inhibition was -13.71%.

Which Inhibition (Staphylococcus aureus) does the source give for `O=[N+]([O-])c1c(N2CCN(CCO)CC2)nc2ccccn12` here?
The Inhibition was 9.01%.

What about the Inhibition (Acinetobacter baumannii) of the same molecule?
Its Inhibition is -8.14%.

And the Inhibition (Escherichia coli)?
Its Inhibition is 6.29%.

What about the Inhibition (Klebsiella pneumoniae) of the same molecule?
Its Inhibition is 3.38%.

And the Inhibition (Candida albicans)?
The Inhibition was -0.65%.

What about the Inhibition (Cryptococcus neoformans) of the same molecule?
Its Inhibition is -4.29%.

How did the Inhibition (Staphylococcus aureus) turn out when `Cn1c2c(sc1=O)CCC2` was run?
Its Inhibition is 14.81%.

What about the Inhibition (Acinetobacter baumannii) of the same molecule?
The Inhibition was -10.92%.

What about the Inhibition (Escherichia coli) of the same molecule?
The Inhibition was 5.93%.

And the Inhibition (Klebsiella pneumoniae)?
The Inhibition was 16.07%.

And the Inhibition (Candida albicans)?
Its Inhibition is 2.06%.

What about the Inhibition (Cryptococcus neoformans) of the same molecule?
Its Inhibition is -0.94%.

How did the Inhibition (Staphylococcus aureus) turn out when `CSC1=NC=C(C#N)C2=NC(c3ccc(Cl)cc3)NN12` (stereo not given) was run?
Its Inhibition is -1.38%.

What about the Inhibition (Acinetobacter baumannii) of the same molecule?
Its Inhibition is 5.14%.

What about the Inhibition (Escherichia coli) of the same molecule?
Its Inhibition is -2.57%.

What about the Inhibition (Klebsiella pneumoniae) of the same molecule?
The Inhibition was 11.21%.

What about the Inhibition (Candida albicans) of the same molecule?
The Inhibition was 1.44%.

What about the Inhibition (Cryptococcus neoformans) of the same molecule?
Its Inhibition is 39.9%.

What does the source list for `CC1=C2C3OC(=O)C(C)C3CCC2(C)C=C(Cl)C1=O` (stereo not given)?
Inhibition (Staphylococcus aureus): -4.99%; Inhibition (Acinetobacter baumannii): -5.14%; Inhibition (Escherichia coli): -9.28%; Inhibition (Klebsiella pneumoniae): 10.19%; Inhibition (Candida albicans): 1.04%; Inhibition (Cryptococcus neoformans): -2.81%

Which results are given for `Cc1cc2nc(-c3ccccn3)c(-c3ccccn3)nc2cc1C`?
Inhibition (Staphylococcus aureus): -0.99%; Inhibition (Acinetobacter baumannii): 3.74%; Inhibition (Escherichia coli): 8.69%; Inhibition (Klebsiella pneumoniae): 9.38%; Inhibition (Candida albicans): 1.37%; Inhibition (Cryptococcus neoformans): -10.29%

For `CCOC(=O)N1C/C(=C\c2ccccc2)C(=O)/C(=C/c2ccccc2)C1`, which Inhibition (Staphylococcus aureus) is on record?
Its Inhibition is 10.93%.

What about the Inhibition (Acinetobacter baumannii) of the same molecule?
Its Inhibition is 7.26%.

And the Inhibition (Escherichia coli)?
The Inhibition was 0.16%.

What about the Inhibition (Klebsiella pneumoniae) of the same molecule?
The Inhibition was 12.83%.

What about the Inhibition (Candida albicans) of the same molecule?
Its Inhibition is 6.37%.

What about the Inhibition (Cryptococcus neoformans) of the same molecule?
Its Inhibition is -7.05%.

Which Inhibition (Staphylococcus aureus) does the source give for `NC(=O)Nc1n[nH]c(-c2ccccc2)n1` here?
The Inhibition was -5.91%.

And the Inhibition (Acinetobacter baumannii)?
Its Inhibition is -11.11%.

And the Inhibition (Escherichia coli)?
The Inhibition was -7.81%.

What about the Inhibition (Klebsiella pneumoniae) of the same molecule?
Its Inhibition is 2.72%.

And the Inhibition (Candida albicans)?
Its Inhibition is 1.88%.

And the Inhibition (Cryptococcus neoformans)?
Its Inhibition is 1.04%.

Which results are given for `COCCn1c2nc(=O)n(-c3ccccc3)c(=O)c-2nc2ccccc21`?
Inhibition (Staphylococcus aureus): 12.62%; Inhibition (Acinetobacter baumannii): -2.61%; Inhibition (Escherichia coli): 6.79%; Inhibition (Klebsiella pneumoniae): 23.4%; Inhibition (Candida albicans): 1.39%; Inhibition (Cryptococcus neoformans): 4.88%

`O=[N+]([O-])c1cc(-c2cccnc2)[nH]n1` was tested. Which Inhibition (Staphylococcus aureus) did it give?
Its Inhibition is -4.13%.

And the Inhibition (Acinetobacter baumannii)?
Its Inhibition is -4.27%.

And the Inhibition (Escherichia coli)?
The Inhibition was 2.34%.

What about the Inhibition (Klebsiella pneumoniae) of the same molecule?
Its Inhibition is 30.86%.

And the Inhibition (Candida albicans)?
The Inhibition was 1.12%.

And the Inhibition (Cryptococcus neoformans)?
The Inhibition was -1.42%.

Which results are given for `Oc1ncc(I)cc1I`?
Inhibition (Staphylococcus aureus): 37.5%; Inhibition (Acinetobacter baumannii): 6.08%; Inhibition (Escherichia coli): 2.67%; Inhibition (Klebsiella pneumoniae): 22.74%; Inhibition (Candida albicans): 4.4%; Inhibition (Cryptococcus neoformans): 23.72%

With `CCCCSc1[nH]cnc2nncc1-2` as the molecule, how does the Inhibition (Staphylococcus aureus) read?
The Inhibition was -2.6%.

And the Inhibition (Acinetobacter baumannii)?
The Inhibition was -0.75%.

What about the Inhibition (Escherichia coli) of the same molecule?
Its Inhibition is 12.29%.

What about the Inhibition (Klebsiella pneumoniae) of the same molecule?
The Inhibition was -0.95%.

What about the Inhibition (Candida albicans) of the same molecule?
Its Inhibition is 4.01%.

What about the Inhibition (Cryptococcus neoformans) of the same molecule?
Its Inhibition is -16.47%.

What does the source list for `CC(=O)CC[N+](C)(C)C.[I-]`?
Inhibition (Staphylococcus aureus): 1.22%; Inhibition (Acinetobacter baumannii): -9.05%; Inhibition (Escherichia coli): 1.86%; Inhibition (Klebsiella pneumoniae): 4.32%; Inhibition (Candida albicans): 4.03%; Inhibition (Cryptococcus neoformans): -9.72%

With `O=C1OCC/C1=C\c1ccc2c(c1)OCO2` as the molecule, how does the Inhibition (Staphylococcus aureus) read?
Its Inhibition is 9.07%.

And the Inhibition (Acinetobacter baumannii)?
Its Inhibition is -7.38%.

And the Inhibition (Escherichia coli)?
The Inhibition was 9.99%.

What about the Inhibition (Klebsiella pneumoniae) of the same molecule?
The Inhibition was 4.4%.

What about the Inhibition (Candida albicans) of the same molecule?
The Inhibition was 3.83%.

What about the Inhibition (Cryptococcus neoformans) of the same molecule?
Its Inhibition is 0.17%.

`Nc1nc(N)c(/N=N/c2ccc(C(=O)O)cc2)c(N)n1` was tested. Which Inhibition (Staphylococcus aureus) did it give?
Its Inhibition is 20.24%.

And the Inhibition (Acinetobacter baumannii)?
The Inhibition was -14.9%.

What about the Inhibition (Escherichia coli) of the same molecule?
The Inhibition was 9.92%.

What about the Inhibition (Klebsiella pneumoniae) of the same molecule?
The Inhibition was 6.15%.

What about the Inhibition (Candida albicans) of the same molecule?
Its Inhibition is 7.35%.

What about the Inhibition (Cryptococcus neoformans) of the same molecule?
The Inhibition was -10.91%.

How did the Inhibition (Staphylococcus aureus) turn out when `CCSc1nc(C)c(C)c(O)n1` was run?
The Inhibition was -7.95%.

What about the Inhibition (Acinetobacter baumannii) of the same molecule?
Its Inhibition is -12.73%.

What about the Inhibition (Escherichia coli) of the same molecule?
The Inhibition was 10.67%.

What about the Inhibition (Klebsiella pneumoniae) of the same molecule?
The Inhibition was 6.61%.

What about the Inhibition (Candida albicans) of the same molecule?
The Inhibition was 2.45%.

What about the Inhibition (Cryptococcus neoformans) of the same molecule?
Its Inhibition is -10.18%.

For `CC(C)n1cc(C#N)c(N)n1`, which Inhibition (Staphylococcus aureus) is on record?
The Inhibition was -0.87%.

What about the Inhibition (Acinetobacter baumannii) of the same molecule?
Its Inhibition is -8.48%.

And the Inhibition (Escherichia coli)?
Its Inhibition is 18.87%.

What about the Inhibition (Klebsiella pneumoniae) of the same molecule?
Its Inhibition is 15.17%.

What about the Inhibition (Candida albicans) of the same molecule?
Its Inhibition is 3.75%.

What about the Inhibition (Cryptococcus neoformans) of the same molecule?
Its Inhibition is -6.7%.

For `Cn1c(=O)c2c(nc(Cc3ccccc3)n2C)n(C)c1=O`, which Inhibition (Staphylococcus aureus) is on record?
The Inhibition was 3.97%.

What about the Inhibition (Acinetobacter baumannii) of the same molecule?
Its Inhibition is 12.97%.

And the Inhibition (Escherichia coli)?
The Inhibition was -5.53%.

And the Inhibition (Klebsiella pneumoniae)?
Its Inhibition is 15.33%.

And the Inhibition (Candida albicans)?
The Inhibition was 4.11%.

What about the Inhibition (Cryptococcus neoformans) of the same molecule?
The Inhibition was -7.23%.

Which Inhibition (Staphylococcus aureus) does the source give for `CC1(C)CCCC2(C)C(OCCO)=CC(=O)C=C12` (stereo not given) here?
The Inhibition was 7.52%.

What about the Inhibition (Acinetobacter baumannii) of the same molecule?
The Inhibition was 8.39%.

And the Inhibition (Escherichia coli)?
Its Inhibition is 0.39%.

And the Inhibition (Klebsiella pneumoniae)?
Its Inhibition is 20.08%.

And the Inhibition (Candida albicans)?
Its Inhibition is 2.7%.

And the Inhibition (Cryptococcus neoformans)?
Its Inhibition is -10.94%.

Which results are given for `CC1=CC(=O)CC(C)(C)C1(O)/C=C/C(C)=C/C(=O)O` (stereo not given)?
Inhibition (Staphylococcus aureus): -9.32%; Inhibition (Acinetobacter baumannii): -14.23%; Inhibition (Escherichia coli): 1.66%; Inhibition (Klebsiella pneumoniae): 3.67%; Inhibition (Candida albicans): 5.51%; Inhibition (Cryptococcus neoformans): -3.67%

How did the Inhibition (Staphylococcus aureus) turn out when `O=C(O)/C=C\c1cc2c(cc1[N+](=O)[O-])OCO2` was run?
The Inhibition was 16.17%.

And the Inhibition (Acinetobacter baumannii)?
Its Inhibition is -13.7%.

And the Inhibition (Escherichia coli)?
The Inhibition was 7.39%.

And the Inhibition (Klebsiella pneumoniae)?
The Inhibition was 10.81%.

What about the Inhibition (Candida albicans) of the same molecule?
Its Inhibition is 3.76%.

And the Inhibition (Cryptococcus neoformans)?
The Inhibition was -6.94%.

`CCSc1nc(O)cc(O)n1` was tested. Which Inhibition (Staphylococcus aureus) did it give?
The Inhibition was 23.71%.

And the Inhibition (Acinetobacter baumannii)?
Its Inhibition is -7.74%.

And the Inhibition (Escherichia coli)?
Its Inhibition is 11.78%.

And the Inhibition (Klebsiella pneumoniae)?
Its Inhibition is 13.65%.

And the Inhibition (Candida albicans)?
Its Inhibition is 4.28%.

What about the Inhibition (Cryptococcus neoformans) of the same molecule?
The Inhibition was 3.85%.

`CCCCSc1nc(O)cc(C(=O)O)n1` was tested. Which Inhibition (Staphylococcus aureus) did it give?
Its Inhibition is 3.28%.

And the Inhibition (Acinetobacter baumannii)?
Its Inhibition is -12.23%.

And the Inhibition (Escherichia coli)?
The Inhibition was 5.2%.

What about the Inhibition (Klebsiella pneumoniae) of the same molecule?
Its Inhibition is 7.02%.

And the Inhibition (Candida albicans)?
Its Inhibition is 2.48%.

What about the Inhibition (Cryptococcus neoformans) of the same molecule?
Its Inhibition is -8.23%.

Which Inhibition (Staphylococcus aureus) does the source give for `N#CC1=C2CCCCC2(O)NC1=O` (stereo not given) here?
The Inhibition was 6.52%.

And the Inhibition (Acinetobacter baumannii)?
The Inhibition was -3.34%.

And the Inhibition (Escherichia coli)?
The Inhibition was 7.41%.

What about the Inhibition (Klebsiella pneumoniae) of the same molecule?
Its Inhibition is 2.61%.

And the Inhibition (Candida albicans)?
Its Inhibition is -0.03%.

And the Inhibition (Cryptococcus neoformans)?
Its Inhibition is -5.83%.

Which results are given for `Nc1nnc(S)n1-c1ccc(Cl)cc1`?
Inhibition (Staphylococcus aureus): 10.79%; Inhibition (Acinetobacter baumannii): -9.57%; Inhibition (Escherichia coli): 13.33%; Inhibition (Klebsiella pneumoniae): -2.18%; Inhibition (Candida albicans): 11.3%; Inhibition (Cryptococcus neoformans): -11.28%
